Experimental data: PubChem BioAssay AID504941 (Broad Institute, 2011)
Hit rate of the full screen: of about 1,200 compounds, about 170 (14%) were called active. How the calls were made is not given here. A selection follows. Measured potencies and affinities stand elsewhere.

test: twin-arginine translocation blockade, bacterial reporter – cherry-pick, set 2, plate reader, dose response (AID 504941); conditions: E. coli Tat transport reporter; series mostly up to 38 µM; activity change, negative = inhibition: at the top concentration

Activity change, negative = inhibition, inactive:
CC(C)C(C(=O)NC1CCCC1)N(CC1CCCO1)C(=O)CNS(=O)(=O)c1ccccc1 (stereo unspecified) -0.216%
CCOc1nc(Nc2ccc(OC)c(Cl)c2)nc(OCC)n1 -7.13%
Cc1ccc(C)c(N2CCN(c3ccc4cc(S(=O)(=O)N5CCCCC5)ccc4n3)CC2)c1 10.4%
O=C(CCCc1nc2ccccc2s1)NC1CCOC1=O (stereo unspecified) -11.4%
Clc1ccccc1-c1ccc2ncnc(NCc3cccnc3)c2c1 7.13%
Cc1ccc(S(=O)(=O)Nc2ccnc(-c3cccnc3)n2)cc1 9.87%
CC1CC(OC(=O)C(O)c2ccccc2)CC(C)(C)N1C (stereo unspecified) -5.37%
CC1CCN(CC[C@H]2CCCN2S(=O)(=O)c2cccc(O)c2)CC1 8.51%
CC1CCN(C(=O)c2ccc(S(=O)(=O)N3CCCC3)cc2)CC1 10.2%
COc1ccc(/C=C/C(=O)OCc2cc(=O)n3c(n2)sc2ccccc23)cc1 -12%
CCN1CCN(C(=O)C(NS(=O)(=O)c2ccc3nc(C)sc3c2)C(C)C)CC1 (stereo unspecified) -20.5%
O=C(CCNC(=O)c1ccc([N+](=O)[O-])cc1)Nc1cccc(S(=O)(=O)N2CCCCCC2)c1 -10.6%
O=C(NCCc1ccccc1)c1ccc2c(c1)OCCCO2 -10.6%
O=C(CN1CCN(c2ccc(O)cc2)CC1)Nc1ccc2c(c1)OCCO2 21.3%
Cc1cc(Cl)c(S(=O)(=O)NC(C(=O)O)C(C)C)cc1OCC(=O)NC1CCCCC1 (stereo unspecified) -0.619%
C[C@@H]1CN(c2c(F)c(F)c3c(=O)c(C(=O)O)cn(C4CC4)c3c2F)C[C@H](C)N1 303%
Nc1nc(=O)n(C2CC(O)C(CO)O2)cc1F (stereo unspecified) 181%
CCNC(=S)NCCN1CCOCC1 7.35%
O=C(Nc1ccc2c(c1)OCCO2)c1ccc(Cl)c(S(=O)(=O)N2CCCCC2)c1 6.22%
CCCc1cc(=O)[nH]c2nnc(SCC(=O)Nc3ccc4c(c3)OCCO4)n12 1.25%
C=CCN(CC=C)S(=O)(=O)c1ccc(NC(=S)NC(=O)C2CC2)cc1 -41.6%
COc1ccc(-c2cc(C(=O)Oc3ccc([N+](=O)[O-])cc3)c3ccccc3n2)cc1 30.5%
COc1ccc(-c2cc(C)no2)cc1S(=O)(=O)NCCCN1CCCCCC1 9.9%
CCOc1ccc2[nH]c(C)c(CN3CCCCC3)c(=O)c2c1 17.6%
Cc1cc(-n2c(C)cc(C(=O)COc3cccnc3[N+](=O)[O-])c2C)no1 0.514%
O=C(N1CCCC1)C12CC3CC(C1)CC(C(=O)N1CCCC1)(C3)C2 4.29%
COc1cc(C(=O)NCCOC(=O)c2cccc(N(C)C)c2)cc(OC)c1OC -12.9%
C/C(=N\NC(=O)c1cccc(O)c1)c1cccc(NC(=O)c2ccc(F)cc2)c1 7.5%
Cc1cc(C)cc(-n2c(C)cc(/C=C3\C(=N)N4N=C(CC(C)C)SC4=NC3=O)c2C)c1 7.24%
COc1ccc(NS(=O)(=O)c2ccc(NC(=O)Cc3cccs3)cc2)cc1 12.2%
O=S(=O)(N1CCCCC1)N1CCN(c2ccccc2F)CC1 -1.04%
CCOC(=O)C(C(=O)Nc1ccc(C)cc1)C1CCCCC1 (stereo unspecified) 17.6%
CC(CN1CCOCC1)(NS(=O)(=O)c1ccccc1)c1ccccc1 (stereo unspecified) -6.65%
Cc1ccccc1NC1=NC(=S)N(c2ccccc2)C12CCOC(C)(C)C2 (stereo unspecified) -0.879%
CC(C)OC(=O)c1c(NC(=O)c2ccco2)sc2c1CCCC2 -6.21%
CCOC(=O)CC(=O)Nc1ccccc1C(=O)O -1.16%
O=C(O)CCC(=O)Nc1sc2c(c1C(=O)Nc1cccc3ccccc13)CCCCC2 -7.8%
CCCCNC(=O)CCCn1c(=O)[nH]c2ccc(Br)cc2c1=O -10.4%
O=C1OCc2ccc(NC(=O)C3CC3)cc21 -7.47%
OCCN1CCN(C(=S)Nc2ccc(Oc3ccccc3)cc2)CC1 -21.3%
Cc1ccc(CS(=O)(=O)CCC(=O)NCCCN2CCCC2)cc1 2.96%
Cc1ccc(CC(=O)NCCS(=O)c2ccc(Cl)cc2)cc1 (stereo unspecified) 12.3%
O=C(CN1C(=O)NC2(CCCCC2)C1=O)NCc1cccs1 22.5%
COCn1c(-c2cccc(Br)c2)nc2ccccc21 21.4%
COc1cc(Cl)ccc1OCc1cc(C(=O)NCC(C)(C)N2CCOCC2)no1 -6.94%
CSc1ccccc1OCc1cc(C(=O)N(C)Cc2c(C)n[nH]c2C)no1 12.3%
O=C(CSc1nnc(-c2cccnc2)o1)Nc1ccc(Cl)cc1 12.1%
NS(=O)(=O)c1ccc(NC(=O)CSc2nnc(-c3ccc(O)cc3)o2)cc1 8.57%
CC(=O)N1Cc2cc([N+](=O)[O-])ccc2Oc2ccccc21 12.2%
CC(=O)NC(Cc1cnc[nH]1)C(=O)O (stereo unspecified) 6.77%
CCCN(C(=O)Cn1c(C(F)(F)F)nc2ccccc21)C1CCS(=O)(=O)C1 (stereo unspecified) 8.26%
O=C(NCc1ccccc1)c1ccc(Br)o1 -13.9%
O=C(NCc1ccccc1)c1ccc(F)c(F)c1 7.16%
Cc1ccc(OCCNC(=O)c2cc(-n3cnnc3)ccc2Cl)cc1C -6.14%
C[C@@H]1O[C@@H](Oc2c(-c3ccc(O)c(O)c3)oc3cc(O)cc(O)c3c2=O)[C@H](O)[C@H](O)[C@H]1O 12.2%
COc1ccc(Cl)cc1NC(=S)NCc1cccnc1 22.5%
CC(NC(=O)c1ccc([N+](=O)[O-])o1)C12CC3CC(CC(C3)C1)C2 (stereo unspecified) 15.2%
CC(C)N1CCc2c(sc(NC(=O)c3ccc(S(=O)(=O)N4CCc5ccccc54)cc3)c2C(N)=O)C1 34.7%
COc1ccccc1N1CCN(C(=O)c2cc3c(=O)n4ccccc4nc3s2)CC1 11%
Cc1ccc(NC(=O)CSc2nccn2C)cc1F 17%
CCCNC(=O)c1cc(C)no1 6.59%
COc1ccc(S(=O)(=O)N2CCC(C(=O)NCc3cccnc3)CC2)cc1OC 2.11%
COc1ccc(NC(=O)Cn2ncc(Cl)c(Cl)c2=O)cc1S(=O)(=O)N1CCOCC1 2.91%
O=c1[nH]c2ccc(S(=O)(=O)N3CCCCC3)cc2s1 17%
CN(C)C(=S)Nc1ccc2ccccc2c1 -3.63%
O=C(Cn1cc(C(F)(F)F)ccc1=O)OCC(=O)c1ccc[nH]1 11.2%
Cc1c(Cl)cccc1NC(=O)C1NC(=O)CC1c1ccccc1 (stereo unspecified) -18%
COc1ccc(/C(C)=N/NC(=O)CNC(=O)c2ccncc2)c(OC)c1 -12.5%
COC(=O)CSc1ccc(C#N)c(SCC(=O)OC)c1 -25.3%
CCC1Oc2nc(SC)nnc2-c2ccccc2N1C(=O)c1ccccc1 (stereo unspecified) 4.65%
CCC(CC)C(=O)Nc1nnc(S(=O)(=O)N2CCCCCC2)s1 -1.1%
CCOC(=O)c1cc(C)sc1NC(=O)C(c1ccccc1)c1ccccc1 -30.7%
CCOc1ccc(NC(=O)CN2C(=O)/C(=C3\SC(=S)N(C4CCS(=O)(=O)C4)C3=O)c3ccccc32)cc1 (stereo unspecified) 8.88%
Cc1cc(C)c(NS(=O)(=O)c2ccc3c(c2)NC(=O)CCS3)c(C)c1 -14.1%
O=C(COC(=O)/C=C/c1ccc(F)cc1)Nc1nnc(-c2ccccc2)o1 34.7%
Cc1cc(C(=O)CSc2nnc(-c3ccc4c(c3)OCO4)o2)c(C)n1-c1ccc(F)cc1 3.43%
O=C(Cn1cc([N+](=O)[O-])cn1)N1CCN(c2ccccc2)CC1 11.2%
COC(=O)C1C(O)C(C)C(O)C(C)(O)/C=C\C=C(/C)C(=O)Nc2c(C)c(OC(C)=O)c3c(c2O)C(=O)C(C)=C2OCOC(=C23)/C(C)=C/C(C)(O)C(O)C(C)C1O (stereo unspecified) -24.2%
COc1ccc(OC)c(S(=O)(=O)N2CCC(C(=O)NC3CC3)CC2)c1 19.3%
COc1ccc(S(=O)(=O)N2CCC(C(=O)N3CCN(C)CC3)CC2)cc1Cl -4.18%
CCOc1ccc(NC(=O)CNC(=O)Cc2ccccc2)cc1 4.14%
COC(=O)c1ccc(CNC(=O)C2CCC(=O)N(Cc3ccccn3)C2)cc1 (stereo unspecified) -28.2%
CNC1=CC(=O)CC(c2ccccc2)C1 (stereo unspecified) 12.6%
CCCCCn1c(CNC(=O)c2cccs2)nc2ccccc21 -1.52%
O=C(Nc1c2c(nn1-c1ccccc1)CS(=O)(=O)C2)c1cccs1 -5.38%
O=C(COC(=O)c1cccc(S(=O)(=O)N2CCc3ccccc32)c1)Nc1ncc(C(F)(F)F)cc1Cl 14.6%
Cc1cccnc1NC(=O)c1cccc(S(=O)(=O)N2CCCc3ccccc32)c1 -14%
Cc1nc(NC(=O)/C=C/c2ccccc2)sc1C(=O)N(C)C 0.771%
CC(NC(=O)CSc1nc2sc3c(c2c(=O)n1-c1ccccc1)CCCC3)c1ccccc1 (stereo unspecified) 6.92%
CCn1c(C)cc(/C=C2/NC(=O)N(Cc3ccccc3F)C2=O)c1C 10.6%
O=C(COc1ccc2c3c(c(=O)oc2c1)CCCC3)NCCCn1ccnc1 16.2%
O=C(COc1ccc2c3c(c(=O)oc2c1)CCCC3)NCC(O)c1ccccc1 (stereo unspecified) 4.93%
c1ccc(-n2c(SCC3CCCCO3)nnc2-c2cccs2)cc1 (stereo unspecified) -12.4%
Cc1noc(C)c1COc1ccccc1C(=O)NC1CCC(C)CC1 (stereo unspecified) -7.29%
CCN(CC)CC(=O)N(CC(=O)Nc1c(C)cc(C)cc1C)C1CCCCC1 -9.21%
O=[N+]([O-])c1ccc(O)c(/C=N/Nc2nc3ccccc3[nH]2)c1 -11.5%
O=c1oc(-c2ccccc2)nc2sc3c(c12)CCCC3 -12.9%
O=C(O)CCCc1nc(-c2ccc(Cl)cc2)no1 -8.66%
COc1ccc(OCc2nnc(SCC(=O)N3C(C)CCCC3C)o2)cc1 (stereo unspecified) 13.9%
c1ccc(C2NCCc3ccccc32)cc1 (stereo unspecified) 39.2%
Nc1nnc(-c2cn(-c3ccccc3)nc2-c2ccc(Cl)cc2)o1 -4.94%
O=C(COC(=O)C12CC3CC(CC(Br)(C3)C1)C2)Nc1cccnc1Cl 7.63%
CSc1ncccc1C(=O)OCC(=O)N(C)c1c(N)n(Cc2ccccc2)c(=O)[nH]c1=O 33.1%
O=C(OCC(=O)N1CCCC1=O)c1cccc(S(=O)(=O)N2CCOCC2)c1 17%
COc1ccc(NC(=O)CC2(CC(=O)O)CCCC2)cn1 1.15%
O=C(Nc1nc2c(s1)CCCC2)c1cccc(S(=O)(=O)N2CCCc3ccccc32)c1 -28%
